In PubChem BioAssay AID1049 (The Scripps Research Institute Molecular Screening Center, 2008):
Screen size: about 200,000 compounds; about 780 (0.39%) were called active. The sample holds actives, similar compounds and a random draw of the others, so the mix is not that of the screen. Cut-off read from the data, not from the text of the source: active = TR-FRET ratio above about 2000; inactive = the rest.

Experiment: detection-format interference in TR-FRET ratio – biochemical, artefact control for PPARgamma SRC-2 agonist project, primary screen (AID 1049)
Settings: TR-FRET artefact counter-screen; at 8 µM; stronger effect = higher value

Structure (SMILES) | TR-FRET ratio
O=C(CSCc1ccc(Cl)cc1)N1CCCCC1 | 1510 (inactive)
C/C(=N\OCC(=O)Nc1ccc(Br)cc1)c1cccs1 | 1350 (inactive)
CCOc1ccc(CCNC(=O)CSc2cc(=O)n(C)c3ccc(Cl)cc23)cc1OCC | 1900 (inactive)
COC(=O)c1cc2n(n1)CCCNC2=O | 1460 (inactive)
CCN(C(=O)COc1cccnc1[N+](=O)[O-])C1CCS(=O)(=O)C1 (stereo not drawn) | 1550 (inactive)
COc1cc(C=O)c(Br)cc1OCC(=O)NCc1ccccc1 | 1530 (inactive)
CC(=O)c1cccc(CN2CCC(CO)(Cc3ccccc3)CC2)c1 | 1590 (inactive)
CCOc1ncccc1C(=O)OCC(=O)NC1CC1 | 1600 (inactive)
Cc1cc(C)nc(/N=C2\NC(=O)CC(C(=O)O)N2c2ccc(Cl)cc2Cl)n1 (stereo not drawn) | 1590 (inactive)
Cc1cc(C)c(NC(=O)c2oc3ccccc3c2COc2ccccc2)c(C)c1 | 1540 (inactive)
Cc1nc2ccccc2cc1OCc1ccc(F)cc1 | 1730 (inactive)
O=C(CSc1nc2c(cnn2-c2ccc(F)cc2)c(=O)[nH]1)N1CCCCCC1 | 1460 (inactive)
CC(NC(=O)COC(=O)c1cc(=O)[nH]c2ccccc12)c1ccccc1 (stereo not drawn) | 1810 (inactive)
CCN(CC)S(=O)(=O)c1cccc(-c2n[nH]c(=S)n2/N=C/c2ccc(C(=O)OC)cc2)c1 | 1510 (inactive)
O=C(NCc1ccco1)c1cc2sccc2n1Cc1ccc(F)cc1 | 1520 (inactive)
CCN1CCC2(CCN(Cc3cn[nH]c3-c3ccc(OC)c(F)c3)C2)C1 (stereo not drawn) | 1730 (inactive)
COc1ccc(CN2CCCC(CNC(=O)c3ccc(F)cc3)C2)cc1OC (stereo not drawn) | 1400 (inactive)
CSc1ncccc1C(=O)OCc1ccc(Br)cc1 | 1680 (inactive)
CC(=O)c1sc2nc(SCC(=O)N3CCCCC3)[nH]c(=O)c2c1C | 1990 (active)
Nc1nnc(SCC(=O)Nc2ccc3nc(SCC(=O)Nc4ccccc4)sc3c2)s1 | 1750 (inactive)
CC(Sc1nnnn1C)C(=O)NC(=O)NC1CCCCC1 (stereo not drawn) | 1580 (inactive)
Cc1cc(=O)[nH]c(SCC(=O)N2c3ccccc3CC2C)n1 (stereo not drawn) | 1610 (inactive)
COC(=O)C(C)NC(=O)COc1ccc2ccccc2c1 (stereo not drawn) | 1440 (inactive)

Structure (SMILES) | TR-FRET ratio
CC(=O)c1ccc(S(=O)(=O)N2CCN(c3nc4c(C)c(C)ccc4cc3C#N)CC2)cc1 | 2950 (active)
CCCCN(C(=O)c1ccc(OC(F)(F)F)cc1)c1c(N)n(CCC)c(=O)[nH]c1=O | 1420 (inactive)
Cc1ccccc1-c1n[nH]c(=S)n1C | 1570 (inactive)
CN1CCN(/N=C/c2ccc(C#N)cc2)CC1 | 1460 (inactive)
COc1ccc(/C(O)=C2\C(=O)C(=O)N(Cc3ccco3)C2c2ccc(OC)cc2OC)cc1 (stereo not drawn) | 1620 (inactive)
C/C(=N\N1CCN(Cc2ccc(C)cc2)CC1)c1ccco1 | 1400 (inactive)
CNC(=S)N1N=C(c2ccccc2)CC1c1ccc(Br)cc1 (stereo not drawn) | 1990 (active)
O=C(CSc1cccc2cccnc12)N/N=C/c1cccnc1 | 2120 (active)
CCCOc1ccc(N/C=C/C(=O)C(C)(C)C)cc1 | 1530 (inactive)
CCOC(=O)C1(Cc2cccc(OC)c2)CCN(C(C)CC(C)(C)O)CC1 (stereo not drawn) | 1480 (inactive)
CCn1c(=O)cc(SCC(=O)NCCC2=CCCCC2)c2ccccc21 | 1870 (inactive)
COc1ccc(NC(=O)c2sc(N3CCOCC3)nc2-c2ccccc2)c(OC)c1 | 1580 (inactive)
C/C=N/NC(=O)CCCC(=O)N/N=C/C | 1590 (inactive)
Cc1cc(OCCCN2CCN(Cc3ccccc3)CC2)ccc1[N+](=O)[O-] | 2000 (active)
c1ccc(CSc2ncnc3c2sc2nc(N4CCOCC4)c4c(c23)CCCC4)cc1 | 2910 (active)
Cc1cc(NC(=O)CSc2nnc(Nc3ccccc3F)s2)no1 | 1500 (inactive)
Cc1cc(C)c(NC(=O)CS(=O)CC(=O)Nc2cccnc2)c(C)c1 (stereo not drawn) | 1340 (inactive)
N#Cc1ccc(-c2ccc(F)cc2)nc1Sc1ccccc1 | 1500 (inactive)
CCN(CCn1cccn1)Cc1nc(-c2ccc(C(=O)OC)cc2)no1 | 1990 (active)
CNc1nccc(-c2ccc(Cl)cc2)c1C#N | 1580 (inactive)
O=C(c1cc2sccc2n1Cc1ccc(F)cc1)N1CCc2ccccc21 | 2950 (active)
COc1cc2c(cc1O)C(SC)=NC(C)(C)C2 | 1660 (inactive)
Cc1cc([N+](=O)[O-])nn1CCCC(=O)Nc1cccnc1Cl | 1580 (inactive)

Structure (SMILES) | TR-FRET ratio
C/C(CC(=O)NC(C)(C)C)=N\NC(=O)c1ccco1 | 1540 (inactive)
Fc1ccc(COc2cccc(-c3n[nH]c(=S)o3)c2)cc1 | 2890 (active)
COc1ccc(NC(=O)CSc2nc(C)cs2)cc1 | 1520 (inactive)
CN(C)C(CNC(=O)c1cccc(C#N)c1)c1ccco1 (stereo not drawn) | 1390 (inactive)
CCn1cc(C(=O)Nc2cc(C)ccc2C)c(=O)c2ccc(C)nc21 | 1650 (inactive)
COc1cc2c(cc1OC)C(Nc1ccc(S(N)(=O)=O)cc1)=NC(C)(C)C2 | 2460 (active)
COc1cc(OC)cc(C(=O)Nc2ccc(-c3nc4ccccc4o3)c(O)c2)c1 | 2300 (active)
COc1cc(C2C(C(=O)c3ccc(C)o3)=C(O)C(=O)N2Cc2cccnc2)ccc1O (stereo not drawn) | 1570 (inactive)
COc1cc(OC)cc(C(=O)Nc2ccc(S(=O)(=O)Nc3cc(C)on3)cc2)c1 | 1400 (inactive)
CCC(C)(C)NC(=O)/C=C/c1cc(OC)c(OC)c(S(=O)(=O)N2CCc3ccccc32)c1 | 1580 (inactive)
CCOC(=O)c1ccc[n+](CC(=O)Nc2ccccc2OC(F)F)c1 | 1350 (inactive)
CN(C)c1ccnc(Oc2ccc(F)cc2)c1C#N | 1800 (inactive)
Cc1ccc(S(=O)(=O)Nc2nc3ccccc3s2)cc1[N+](=O)[O-] | 1360 (inactive)
O=C(COC(=O)c1c2c(nc3ccccc13)CCCC2)c1ccc(Br)s1 | 2060 (active)
CCC1CO/C(=C(\C(=C(Cl)Cl)N2CCOCC2)[N+](=O)[O-])N1 (stereo not drawn) | 1690 (inactive)
O=C(Nc1cccc(CCc2ccccn2)c1)c1ccc(Cl)cc1 | 1410 (inactive)
O=C(CSc1c2c(nc3ccc(Cl)cc13)CCCC2)NCc1ccco1 | 2000 (active)
CCN(CC)CCCNC(=O)CCc1ccccc1 | 1550 (inactive)
Cc1ccc(S(=O)(=O)NC(C(=O)N2CCOCCOCCOCCOCC2)c2ccccc2)cc1 (stereo not drawn) | 1360 (inactive)
Cc1ccc2[nH]c(=O)c(CN(CC3COCCO3)C(=O)Nc3ccccc3C)cc2c1 (stereo not drawn) | 1560 (inactive)
CCOC(=O)c1sc(NC(=O)COc2ncnc3ccccc23)c(C(=O)OCC)c1C | 1580 (inactive)
CCOC(=O)c1ccc(NC(=O)c2cc(=O)[nH]c3ccccc23)cc1 | 1510 (inactive)
